Results: PubChem BioAssay (NCI)
The panel holds about 79,000 compounds, 15% with a hit somewhere; the sample as a whole holds those more often. Unmarked numbers belong to inactive results. Activity calls are given as the source filed them. No stated cut-off is given here; in the data, active means growth inhibition above about 70%; inactive means the rest.

Experiment: NCI Yeast Anticancer Drug Screen. Data for the mlh1 rad18 strain (AID 175)
Conditions: S. cerevisiae mlh1 rad18 strain growth inhibition, hits give high values
Experimental: Growth inhibition of yeast strains with defined genetic alterations is measured as a screen for potential anti-cancer activity. Selected strains with alterations in DNA damage repair or cell cycle control were exposed to compounds and growth inhibition was measured relative to vehicle treated controls. The strain used in this assay is mlh1 rad18

[1] = at 5.0 µM (retest, dose inferred, filed as 0.5)
[2] = at 50.0 µM (retest, dose inferred, filed as 5.0)

| Structure (SMILES) | growth inhibition [1] [%] | growth inhibition [2] | growth inhibition (at 50.0 µM) |
| --- | --- | --- | --- |
| CCOC(=O)c1sc2[n+](c1C)C(=O)/C(=C/c1cc(OC)c(OC)c(OC)c1)S2 | 6 | 60% | 25.1% |
| O=C(CCCN1CCC2(CC1)OC(=O)N(c1ccccc1)C2=O)c1ccccc1 | 23 | 78% (active) | 72.9% (active) |
| NNc1nnc(-c2ccccc2)nc1Cc1ccccc1 | -30 | 97% (active) | 83.6% (active) |
| Cc1ccc(C(C)C)c(C(=C2C=CC(=[N+](C)C)C=C2)c2c(C(C)C)ccc(C)c2O)c1O | 63 | 94% (active) | 96.9% (active) |
| CCC(C)/C(C)=N/NC(N)=O (configuration not stated) | 1 | 76% (active) | 68% |
| O=C1OC(/C=C/c2ccccc2)Sc2ccccc21 (configuration not stated) | 11 | 27% | 32.9% |
| COc1cc(C(C)C(C(=O)O)C(=O)C(=O)O)cc(OC)c1OC (configuration not stated) | -3 | 41% | 44.9% |
| NCC(O)CSCc1ccc(Cl)cc1 (configuration not stated) | -5 | 18% | 82.8% (active) |
| CCN(CC)CCSc1c2ccccc2nc2cc(NCC(=O)Nc3ccccc3-c3ccccc3NC(=O)CNc3ccc4c(SCCN(CC)CC)c5ccccc5nc4c3)ccc12 | 42 | 98% (active) | 89% (active) |
| CCCCCC/C(C)=N/Nc1ccc([N+](=O)[O-])cc1[N+](=O)[O-] | -6 | 58% | -0.8% |
| CCCCOc1ccc(Nc2c3ccccc3nc3ccccc23)cc1 | 26 | 92% (active) | 87% (active) |
| CC(O)CN1C(=O)c2cccc3cc([N+](=O)[O-])cc(c23)C1=O (configuration not stated) | 25 | 73% (active) | 83.3% (active) |
| CCOc1ccc2ccc3cccnc3c2n1 | 2 | 40% | 35% |
| Nc1ccc2ncc(Nc3ccc(Cl)c(Cl)c3)nc2c1 | 44 | 98% (active) | 80.5% (active) |
